12-LOX inh = ALOX12 (human) lipoxygenase inhibition; purified 12hLO, xylenol orange hydroperoxide absorbance; Potency, µM (series often up to 108 µM), without a hit: at the top dose activity change, negative = inhibition, usual class: inhibitors; hit rate 1.1% among 580,000; AID 1671190; also: potency is read from the fitted curve at half-maximal effect
Target sequence (P18054 whole entry, looked up): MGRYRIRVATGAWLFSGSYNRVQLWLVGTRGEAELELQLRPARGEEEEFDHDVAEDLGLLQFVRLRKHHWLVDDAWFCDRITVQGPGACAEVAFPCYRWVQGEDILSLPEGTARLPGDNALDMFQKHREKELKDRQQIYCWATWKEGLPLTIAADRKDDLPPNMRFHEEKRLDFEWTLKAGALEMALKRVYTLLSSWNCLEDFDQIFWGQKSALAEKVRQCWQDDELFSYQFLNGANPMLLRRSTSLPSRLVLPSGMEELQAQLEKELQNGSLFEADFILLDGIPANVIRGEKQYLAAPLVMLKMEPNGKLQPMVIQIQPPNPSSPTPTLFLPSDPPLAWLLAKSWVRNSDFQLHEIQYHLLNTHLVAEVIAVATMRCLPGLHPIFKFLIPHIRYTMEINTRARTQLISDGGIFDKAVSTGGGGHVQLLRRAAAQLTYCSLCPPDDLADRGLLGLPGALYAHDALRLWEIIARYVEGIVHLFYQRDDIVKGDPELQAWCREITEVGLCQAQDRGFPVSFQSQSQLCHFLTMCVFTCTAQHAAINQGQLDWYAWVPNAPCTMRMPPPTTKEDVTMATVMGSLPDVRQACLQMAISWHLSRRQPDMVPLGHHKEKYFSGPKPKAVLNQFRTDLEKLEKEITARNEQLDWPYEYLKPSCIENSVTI
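Hydroperoxide product was detected by ferrous iron/xylenol orange as the 573 to 405 nm absorbance ratio. Arachidonic acid at 40 uM (final) was turned over for 30 min at room temperature by 150 nM human 12hLO, pH 7.0 Hepes buffer, after 15 min compound preincubation.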
HT1080NT lethal = kills 2HG-producing HT-1080-NT fibrosarcoma cells; HT-1080-NT fibrosarcoma viability, CellTiter-Glo ATP luminescence, 48 h; Potency, µM (doses to about 46.1 µM), for inactives: at the top dose activity, negative = less viability, usual class: cytotoxic; hit rate 1.6% among 360,000; AID 686970;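 also: NT is the 2HG producing partner of a matched IDH1 knockdown line; potency is read from the fitted curve at half-maximal effect; 0% = DMSO-treated cells and -100% = media-only wells without cells; nearly all actives have a fitted effect of over 55% in size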
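A 48-hour cytotoxicity screen used HT-1080-NT cells plated 2 hours before compound delivery. ATP-based CellTiter-Glo luminescence measured viability, normalized to DMSO and no-cell controls.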
DT40 TDP1 no CPT = qHTS for Inhibitors of human tyrosyl-DNA phosphodiesterase 1 (TDP1): qHTS in cells in absence of CPT | DT40 Tdp1-/- hTDP1 cells, no CPT, ATP luminescence, 48 h | Potency, µM (doses to about 46.2 µM), inactives show at the top dose activity change, negative = growth inhibition, hits mostly inhibitors | AID 686978, 2013 | hit rate 15% among 420,000; also: potency is read from the fitted curve at half-maximal effect; nearly all actives have a fitted effect of over 55% in size
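Readout: luminescence from CellTiter-Glo after 30 min in the dark at RT. Cells: DT40 Tdp1-/- with stable hTDP1, 400/well. Exposure: compounds alone, ≥48 hr, 37 °C.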
TDP1 cell CPT = DT40-hTDP1 cell growth loss with CPT; AID 686979; Potency, µM (highest dose often 46.2 µM), without a hit: top-dose activity change, negative = growth inhibition, actives largely listed as inhibitors; hit rate 12% among 420,000; chicken DT40 Tdp1-/-;hTDP1 cells + 20 nM CPT, ATP luminescence, 48 h; also: potency is read from the fitted curve at half-maximal effect; nearly all actives have a fitted effect of over 55% in size
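Chicken DT40 Tdp1-/- cells complemented with human TDP1, 400 cells/well, exposed to compounds plus 20 nM camptothecin for at least 48 h at 37 C; viability read as ATP content by CellTiter-Glo luminescence.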
HT1080 IDH1KD tx = HT-1080 IDH1 knockdown cell toxicity (counter line); HT-1080 IDH1 knockdown viability, ATP luminescence, 48 h; Potency, µM (doses to about 46.1 µM), without a hit: top-dose activity, negative = toxicity, most hits filed as cytotoxic; hit rate 2% among 360,000; AID 686971;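 also: potency is read from the fitted curve at half-maximal effect; 0% = DMSO wells and -100% = cell-free medium wells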
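After a 2 h attachment period, IDH1KD HT-1080 cells took pin-transferred compound for 48 h at 37 °C; ATP-based luminescence after 10 min room-temperature reagent incubation reported viability.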
IL-1B inflam inh = blocks inflammasome-driven IL-1 beta release; THP-1 LPS/ATP IL-1B secretion, AlphaLISA, 16 h; hits give low values; activity change, % at 57.5 µM; hit rate 4.7% among 360,000; AID 743279; in the data active = activity change below about -50%; inconclusive = mostly about -30% to -49%
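Secreted IL-1B measured by AlphaLISA bead assay after 16 h compound exposure of THP-1 cells; compounds (final up to 57.5 uM) added 1 h before LPS (250 ng/mL) and ATP (1.25 mM) stimulation; lower signal means less secretion.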
Starred values were filed as active, the others as inactive; [ ] = another dose, or the depositor's remark. This excerpt belongs to a sample that is enriched for hits. Unless noted, calls follow the shape of the dose curve; as a rule, active = well fitted curve in the direction sought with a large enough effect; inconclusive = small, poorly fitted or top-dose-only effect, or another doubt; inactive = no such curve, though single readings can be large; an effect the other way counts as inactive or inconclusive. Unless noted, % is scaled to controls: 0 for no effect and ±100 for the full control effect.

How did COc1ccccc1N1C(=O)c2cccc3c(N(C)CCO)ccc(c23)C1=O do in these assays?
12-LOX inh: 28%; HT1080NT lethal: -8%; DT40 TDP1 no CPT: inconclusive; TDP1 cell CPT: 8.2µM*; HT1080 IDH1KD tx: -6%; IL-1B inflam inh: 11

What do the screens show for `O=C(c1cccc(C(F)(F)F)c1)N1CCC(c2nn(-c3ccc(Cl)cc3)c(=O)[nH]2)CC1`?
12-LOX inh: 10µM*

What do the screens show for `N#Cc1ccc(/C=C/C(=O)c2cc3ccccc3o2)cc1`?
12-LOX inh: -27%

What do the screens show for `O=C(c1cn(Cc2ccccc2)nc1-c1ccc(Cl)cc1)N1CCN(c2ccccn2)CC1`?
12-LOX inh: 25%; HT1080NT lethal: -13%; DT40 TDP1 no CPT: inconclusive; TDP1 cell CPT: inconclusive; HT1080 IDH1KD tx: -1%; IL-1B inflam inh: -11

What do the screens show for `CCCOc1ccccc1Oc1ncccc1CNC(=O)NCC`?
12-LOX inh: 1%

How did COCCCNc1oc(/C=C/c2cc(OC)c(OC)c(OC)c2)nc1C#N do in these assays?
12-LOX inh: inconclusive; DT40 TDP1 no CPT: 23µM*; TDP1 cell CPT: inconclusive

What do the screens show for `O=S(=O)(Nc1nc2ccccc2nc1Nc1ccc(Cl)c(Cl)c1)c1cccs1`?
12-LOX inh: -24%

How did CCN1C(=O)[C@H]2[C@@H](c3ccc(C(F)(F)F)cc3)N[C@]3(CCCN(Cc4ccc(F)cc4)C3=O)[C@H]2C1=O do in these assays?
12-LOX inh: -15%; HT1080NT lethal: -2%; DT40 TDP1 no CPT: 9.2µM*; TDP1 cell CPT: 21µM*; HT1080 IDH1KD tx: -5%; IL-1B inflam inh: 2

Results for Cc1ccc(-c2nnc(CCC(=O)Nc3nc(C)cs3)o2)cc1 ?
12-LOX inh: 17%

How did Cc1ccc(C(=O)N2CCC3(CC2)CC(N(Cc2ccc(F)cc2)C2CC2)CCO3)cn1 (stereo unspecified) do in these assays?
12-LOX inh: -6%

Results for CN(CCc1ccccc1)C(=O)c1ccc(NC(=O)Cc2ccc(NC(=O)C3CCN(C(=O)CCc4ccccc4)CC3)cc2)cc1 ?
12-LOX inh: 1%; HT1080NT lethal: inconclusive; DT40 TDP1 no CPT: 7.3µM*; TDP1 cell CPT: 15µM*; HT1080 IDH1KD tx: inconclusive; IL-1B inflam inh: 23

How did CC(C)NC(=O)Nc1cccc2c1O[C@H](CN(C)S(=O)(=O)c1ccccc1)[C@@H](C)CN([C@H](C)CO)C2=O do in these assays?
12-LOX inh: -2%; HT1080NT lethal: -3%; DT40 TDP1 no CPT: -10%; TDP1 cell CPT: -11%; HT1080 IDH1KD tx: -1%; IL-1B inflam inh: 2

Results for COc1cc(F)cc(-c2ccc3c(c2)c(C#Cc2ccsc2)c(-c2cc(OC)cc(OC)c2)n3C)c1 ?
12-LOX inh: 5%; HT1080NT lethal: 8%; DT40 TDP1 no CPT: 15µM*; TDP1 cell CPT: inconclusive; HT1080 IDH1KD tx: 0%; IL-1B inflam inh: -11

What do the screens show for `CCOc1ncccc1CNC(=O)C1CCCN1S(C)(=O)=O` (stereo unspecified)?
12-LOX inh: 6%

What do the screens show for `Cc1cccc(/C=C/c2onc(C)c2S(=O)(=O)N2CCC(C(=O)N3CCCCCC3)CC2)c1`?
12-LOX inh: -19%; HT1080NT lethal: -7%; DT40 TDP1 no CPT: 23µM*; TDP1 cell CPT: inconclusive; HT1080 IDH1KD tx: -3%; IL-1B inflam inh: inconclusive

How did Cc1ccc(Nc2nc(C(=O)OCC(=O)c3ccc(Cl)cc3)cs2)cc1C do in these assays?
12-LOX inh: -19%

What do the screens show for `Cc1ccc(Nc2nc(-c3ccc(C)cc3C)cs2)cc1`?
12-LOX inh: 6.3µM*

What do the screens show for `CCN1CCN(c2cc(C)c3cc(NC(=S)N4CCN(c5ccc(F)cc5)CC4)ccc3n2)CC1`?
12-LOX inh: -1%; HT1080NT lethal: 16%; DT40 TDP1 no CPT: inconclusive; TDP1 cell CPT: 21µM*; HT1080 IDH1KD tx: -7%; IL-1B inflam inh: 84

Results for CSc1cccc(NC(=O)CN(c2cccc(C)c2)S(C)(=O)=O)c1 ?
12-LOX inh: 0%; HT1080NT lethal: -3%; DT40 TDP1 no CPT: inconclusive; TDP1 cell CPT: 18µM*; HT1080 IDH1KD tx: -2%; IL-1B inflam inh: -16

How did COc1ccccc1OCc1nnc(SCC(=O)Nc2nnc(C3CC3)s2)n1C do in these assays?
12-LOX inh: -17%; HT1080NT lethal: -1%; DT40 TDP1 no CPT: inconclusive; TDP1 cell CPT: -24%; HT1080 IDH1KD tx: 0%; IL-1B inflam inh: 7

What do the screens show for `CCN1CCN(C(=S)Nc2ccc3nc(N4CCN(CC)CC4)cc(C)c3c2)CC1`?
12-LOX inh: 0%; HT1080NT lethal: -22%; DT40 TDP1 no CPT: inconclusive; TDP1 cell CPT: -83%; HT1080 IDH1KD tx: inconclusive; IL-1B inflam inh: inconclusive

What do the screens show for `O=C(NC(NC(=S)Nc1c(Cl)cccc1Cl)C(Cl)(Cl)Cl)c1cccc([N+](=O)[O-])c1` (stereo unspecified)?
12-LOX inh: inconclusive; HT1080NT lethal: inconclusive; DT40 TDP1 no CPT: 12µM*; TDP1 cell CPT: 21µM*; HT1080 IDH1KD tx: inconclusive; IL-1B inflam inh: -26

Results for CC1CCN(S(=O)(=O)c2ccc3c(c2)N(CC(=O)N2CCN(c4ccccc4)CC2)C(=O)CO3)CC1 ?
12-LOX inh: -22%

Results for CCCCOCCCNC(=O)C[C@@H]1C[C@@]2(C(=O)OCC)CCC=C2N(Cc2ccc3c(c2)OCO3)C1=O ?
12-LOX inh: inconclusive; HT1080NT lethal: -15%; DT40 TDP1 no CPT: 16µM*; TDP1 cell CPT: 21µM*; HT1080 IDH1KD tx: 0%; IL-1B inflam inh: -9

Results for CSCC[C@H](NC(=O)[C@H](Cc1c[nH]c2ccccc12)NC(=O)CCNC(=O)OC(C)(C)C)C(=O)N[C@@H](CC(=O)O)C(=O)N[C@@H](Cc1ccccc1)C(N)=O ?
DT40 TDP1 no CPT: -8%; TDP1 cell CPT: -10%

What do the screens show for `CNC(=O)N1CCC(C2CCN(C(=O)c3ccc(F)cc3Cl)C2)CC1` (stereo unspecified)?
12-LOX inh: 1%

How did COc1ccc(C(=O)Nc2cc(OC)c(Cl)cc2Cl)cc1 do in these assays?
12-LOX inh: -39%; HT1080NT lethal: -18%; DT40 TDP1 no CPT: 23µM*; TDP1 cell CPT: 3%; HT1080 IDH1KD tx: -4%; IL-1B inflam inh: 10

What do the screens show for `COc1cc(/C=C(\C#N)c2nc3ccccc3[nH]2)cc(Br)c1OC`?
12-LOX inh: -6%

Screens as filed in PubChem BioAssay.
